An excerpt weighted towards active compounds, which were near 19% of everything screened.
HT1080 IDH1KD tx: kills HT-1080 cells with IDH1 knockdown; HT-1080 IDH1 knockdown viability, ATP luminescence, 48 h; Potency, µM (series often up to 46.1 µM), inactives show at the top dose activity, negative = toxicity, usual class: cytotoxic; 360,000 compounds, 2% hits; AID 686971;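 further: potency means the concentration at half of the fitted maximal effect; 0% = DMSO wells and -100% = cell-free medium wells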
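Cytotoxicity counter-line: IDH1KD HT-1080, 48 h, CellTiter-Glo. Curves classed by r2, magnitude and activity.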
ELG1 repair inh: ELG1-dependent DNA repair inhibition. AID 504467. 330,000 compounds, 2.3% hits. Potency, µM (highest dose often 46.1 µM), inactives show at the top dose activity change, negative = inhibition, hits mostly inhibitors. HEK293T ELG1-luciferase reporter, luminescence, 16 h; DNA damage induced by 5-fluorouridine; further: potency means the concentration at half of the fitted maximal effect; nearly all actives have a fitted effect of over 55% in size
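Reporter activity after DNA damage by 5-fluorouridine is monitored. Compound-treated cells incubate 16 hr at 37 °C, then ONE-Glo is added for 30 min before luminescence reading.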
TDP1 cell noCPT: qHTS for Inhibitors of human tyrosyl-DNA phosphodiesterase 1 (TDP1): qHTS in cells in absence of CPT | DT40 Tdp1-/- hTDP1 cells, no CPT, ATP luminescence, 48 h | Potency, µM (top dose mostly 46.2 µM), for the others: at the top dose activity change, negative = growth inhibition, hits mostly inhibitors | 420,000 compounds, 15% hits | AID 686978, 2013; further: potency means the concentration at half of the fitted maximal effect; nearly all actives have a fitted effect of over 55% in size
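Compound effects on proliferation are scored in DT40 Tdp1-/-;hTDP1 cells in the absence of CPT. ATP levels (CellTiter-Glo luminescence) are recorded after a ≥48 hr, 37 °C incubation.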
DT40 TDP1 CPT: DT40-hTDP1 cell growth loss with CPT. chicken DT40 Tdp1-/-;hTDP1 cells + 20 nM CPT, ATP luminescence, 48 h. Potency, µM (doses to about 46.2 µM), inactives show at the highest dose activity change, negative = growth inhibition, most hits filed as inhibitors. 420,000 compounds, 12% hits; further: potency means the concentration at half of the fitted maximal effect; nearly all actives have a fitted effect of over 55% in size
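Chicken DT40 Tdp1-/- cells complemented with human TDP1, 400 cells/well, exposed to compounds plus 20 nM camptothecin for at least 48 h at 37 C; viability read as ATP content by CellTiter-Glo luminescence.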
IL-1B inflam inh: inhibitors of inflammasome signaling (IL-1 beta secretion) | THP-1 LPS/ATP IL-1B secretion, AlphaLISA, 16 h; active compounds read low | activity change, % at 57.5 µM | 360,000 compounds, 4.7% hits; in the data active means activity change below about -50%; inconclusive means mostly about -30% to -49%
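Secreted IL-1B measured by AlphaLISA bead assay after 16 h compound exposure of THP-1 cells; compounds (final up to 57.5 uM) added 1 h before LPS (250 ng/mL) and ATP (1.25 mM) stimulation; lower signal means less secretion.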
HT1080NT lethal: kills 2HG-producing HT-1080-NT fibrosarcoma cells; HT-1080-NT fibrosarcoma viability, CellTiter-Glo ATP luminescence, 48 h; Potency, µM (highest dose often 46.1 µM), for the others: top-dose activity, negative = less viability, usual class: cytotoxic; 360,000 compounds, 1.6% hits;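 further: NT is the 2HG producing partner of a matched IDH1 knockdown line; potency means the concentration at half of the fitted maximal effect; 0% = DMSO-treated cells and -100% = media-only wells without cells; nearly all actives have a fitted effect of over 55% in size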
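HT-1080-NT fibrosarcoma cells (2HG-overproducing), 750 cells/well in RPMI with 5% FBS, dosed after 2 h and incubated 48 h at 37C. CellTiter-Glo luminescence normalized to DMSO and no-cell wells; concentration-response curves fitted and classed.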
Numbers without * were called inactive; i = inactive; ? = inconclusive; . = no result shown; ! = not confirmed by another sample. Unless noted, the call rests on the fitted dose curve; in most records, active means well fitted curve in the direction sought with a large enough effect; inconclusive means small, poorly fitted or top-dose-only effect, or another doubt; inactive means no such curve, though single readings can be large; an effect the other way counts as inactive or inconclusive. Unless noted, on the % scale 0 is the no-effect control and ±100 the full control effect.

SMILES	HT1080 IDH1KD tx	ELG1 repair inh	TDP1 cell noCPT	DT40 TDP1 CPT	IL-1B inflam inh	HT1080NT lethal
C=CCn1c(=O)c2c3c(sc2n2c(Nc4ccccc4)nnc12)CCCC3	-3.9%	20.6µM*	10µM*	8.91µM*	-18.6	-14.9%
O=C1c2ccccc2NC(c2ccc(-c3ccc(Br)cc3)o2)N1O (centres undefined)	11.2µM*	?	?	?	100.6	7.94µM*
CCc1ccc2oc(C(=O)Nc3sc4c(c3C(=O)NC)CCCC4)cc(=O)c2c1	.	.	6.7%	-0.9%	.	.
O=C(COC(=O)Cc1ccc(S(=O)(=O)N2CCOCC2)s1)Nc1ccc(OC(F)F)cc1	10.7%	?	-18.4%	1.8%	7.4	-4.1%
COc1cc(OC)c(OC)cc1/C=c1\[nH]c(=O)/c(=C/c2cc(OC)c(OC)cc2OC)[nH]c1=O	.	.	0.708µM*	0.794µM*	.	.
Cc1nn(C2CCS(=O)(=O)C2)c2nc(C3CC3)cc(C(=O)Nc3ccc(C(N)=O)cc3)c12 (centres undefined)	3.5%	-4.9%	0.9%	0.0%	-12.1	-2.0%
Cc1ccc(CNC(=O)COC(=O)C2CC2)cc1	7.5%	?	3.6%	-0.5%	1.3	6.0%
CCCCCCN(C(=O)CCCCCN1C(=O)NC(c2ccc(-c3ccccc3)cc2)C(C(=O)OCc2ccccc2)=C1C)C(C(=O)NCCCC)c1ccc(O)cc1 (centres undefined)	.	7.8%	.	.	.	.
O=C(Nc1cccc(F)c1)N1CCCC2(CCNCC2)C1	.	.	?	-22.8%	.	.
Cn1nc(C(=O)N2CCN(c3ccccc3)CC2)c2c1-c1ccccc1SC2	.	.	8.9%	-4.8%	.	.
COc1cc2c(cc1NC(=O)c1cccc(S(=O)(=O)N(C)C)c1)oc1ccccc12	?	?	14.6µM*	10.3µM*	-2.4	-6.6%
CC1(C)Cc2ccccc2-c2nc3ccccc3c(=O)n21	-1.2%	-19.2%	11.6µM*	?	2.0	-10.8%
Cc1ccc(CS(=O)(=O)Cc2ccc(C(=O)NCCc3ccc(Cl)cc3)o2)cc1	.	.	-12.9%	-17.1%	.	.
Nn1c(SCC(=O)NC2CCCc3ccccc32)nnc1-c1ccc(Cl)cc1Cl (centres undefined)	.	0.5%	.	.	.	.
N[C@@](C(=O)O)(c1ccc(P(=O)(O)O)cc1)C1CC1	.	.	-7.9%	-2.8%	.	.
Brc1ccc2nc(-c3ccco3)c(Cc3ccsc3)n2c1	?	.	?	?	-8.9	?
Cc1cc(S(=O)(=O)NCc2cccnc2)ccc1F	12.9%	-3.7%	-25.6%	?	-6.5	0.1%
Cc1ccccc1Oc1ccc2c(c1)[C@@H]1C[C@H](N(C)C(=S)Nc3ccc(F)cc3)[C@H]([C@H](C)O)C(=O)N1CC2	?	.	?	20.6µM*	?	?
O=C(C=Cc1ccccn1)c1ccccc1O	-14.7%	.	3.66µM*	2.91µM*	-94.5*	0.0%
CCOc1ccc(NC(=O)C2CCCN(S(=O)(=O)c3cccc4nonc34)C2)cc1 (centres undefined)	.	.	-10.6%	-6.9%	.	.
Cc1ccc2cc(CN(c3ccccc3)S(=O)(=O)c3ccccc3)c(=O)[nH]c2c1	-0.2%	11.6%	?	-25.0%	-24.4	-6.9%
COc1ccc(C(=O)Nc2nnc(S(=O)(=O)N(C)Cc3ccccc3)s2)cc1	13.8%	9.9%	-11.5%	5.4%	11.9	0.7%
CCOC(=O)N1CCC(N2Cc3cccc(C(=O)Nc4ccc(CC)cc4)c3C2=O)CC1	-15.1%	?	?	?	-70.1*	-12.1%
CC(C)C[C@@H]1O[C@H](C(C)C)Cc2[nH][nH]c(=O)c21	5.3%	.	?	?	34.2	2.8%
O=[N+]([O-])C(=C1Nc2ccccc2N1)C(Cl)=C(Cl)Cl	-2.4%	?	?	?	0.0	-0.4%
SMILES	HT1080 IDH1KD tx	ELG1 repair inh	TDP1 cell noCPT	DT40 TDP1 CPT	IL-1B inflam inh	HT1080NT lethal
CC(C)OCCCNC(=O)c1ccc2c(c1)NC(=O)c1ccccc1S2	?	-9.0%	-22.3%	-28.6%	20.7	-11.4%
COc1ccc(/C=C\C(=O)c2c(O)ccc3c(C)cc(=O)oc23)cc1OC	?	-16.2%	23.1µM*	16.4µM*	-69.8*	?
CCN(CC)CCOc1ccc(/C(=C(\Cl)c2ccccc2)c2ccccc2)cc1	14.6µM*	-2.4%	14.6µM*!	?	-15.2	4.61µM*
COc1cc(S(=O)(=O)NCc2ccncc2)c(OC)cc1Br	-1.7%	-14.0%	13µM*	?	23.9	-2.9%
CNc1nc(Nc2ccc(C(=O)OC)cc2)c2sccc2n1	?	.	14.6µM*	13µM*	27.1	-10.7%
COc1ccc(OC)c(/C=N/NC(=O)c2cc3c(OC)cc(OC)cc3[nH]2)c1	?	20.6µM*	?	?	?	?
COc1ccc(N2C3=C(CC4=C2CC(C)(C)CC4=O)C(=O)CC(C)(C)C3)cc1	?	?	3.26µM*	4.61µM*	-101.8*	7.08µM*
CCOC(=O)CSc1nc2c(sc(=S)n2-c2ccccc2OC)c(=O)n1-c1ccccc1OC	14.7%	-4.8%	?	-23.9%	-64.0*	4.5%
CCOc1cc(/C=N/O)cc(Br)c1OCC	-9.3%	?	-28.3%	-2.4%	-1.8	-4.2%
COc1ccc(CNC(=O)c2c(O)nc3c(C)cccn3c2=O)cc1	.	.	11.6µM*	?	.	.
C=C1C(=O)[C@]23C[C@H]1CCC2[C@@]1(C)C(C[C@@H]3O)[C@](C)(C(=O)OC)CC[C@@H]1OC(C)=O (some centres undefined)	1.16µM*	.	0.92µM*	0.82µM*	-116.5*	2.59µM*
Cc1ccccc1N1CCN(C2CCCN(C(=O)c3ccsc3)C2)CC1 (centres undefined)	-1.6%	0.4%	?	?	i	0.8%
O=C(N/N=C/c1ccc(F)cc1)c1ccccc1	11.4%	?	-6.4%	3.3%	-26.9	4.8%
CCN=C1S/C(=C\c2cn(CC)c3ccccc23)C(=O)N1CC	-17.3%	?	10.3µM*	23.1µM*	-26.4	-18.0%

Compound activity as filed in PubChem.
